Compound activity from PubChem.
G9a inh: blocks human histone lysine methyltransferase G9a | 350,000 compounds, 8.8% hits | Potency, µM (top dose mostly 102 µM), inactives show at the top dose activity, negative = inhibition, hits mostly inhibitors | G9a H3K9 monomethylation, AlphaScreen, 2 h | AID 504332; further: on the % scale 0 is the no-effect control and ±100 the full control effect; nearly all actives have a fitted effect of over 75% in size
Target sequence (Q96KQ7 913-1193 limits assumed): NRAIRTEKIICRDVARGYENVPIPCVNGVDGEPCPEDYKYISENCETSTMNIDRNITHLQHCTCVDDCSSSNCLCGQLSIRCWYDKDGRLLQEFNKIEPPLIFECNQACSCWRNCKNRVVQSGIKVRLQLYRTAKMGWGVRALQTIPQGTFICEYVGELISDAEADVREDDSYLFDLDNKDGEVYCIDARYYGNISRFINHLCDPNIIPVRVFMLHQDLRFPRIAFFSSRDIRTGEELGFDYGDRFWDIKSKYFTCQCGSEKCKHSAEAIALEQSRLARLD
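Enzyme 20 nM + cpd, 15 min RT; add b-H3K9 pep 500 nM / SAM 20 uM; 2 h RT; anti-H3K9me1 Ab 0.5 ug/mL + SA donor / anti-rabbit acceptor beads 20 ug/mL each, 10 min; AlphaScreen read.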
BAZ2B block: BAZ2B (human) inhibition; Potency, µM (doses to about 114 µM), for the others: at the highest dose activity change, negative = inhibition, hits mostly inhibitors; AID 504333; AlphaScreen BAZ2B-H3K14Ac peptide displacement; 360,000 compounds, 4.4% hits; further: on the % scale 0 is the no-effect control and ±100 the full control effect; nearly all actives have a fitted effect of over 60% in size
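BAZ2B (50 nM) with biotin-H3(5-23)K14Ac peptide (50 nM) in PBS pH 7.4, 0.01% Tween-20, preformed 30 min, then compound 30 min at room temperature; top concentration 110uM. AlphaScreen streptavidin donor/nickel chelate acceptor beads (10 ug/mL final), 20 min dark, signal read.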
JMJD2A Tudor inh: blocks the human JMJD2A Tudor domain; AlphaScreen JMJD2A-Tudor / H3K4me3 peptide binding; AID 504339; Potency, µM (top dose mostly 114 µM), for inactives: at the top dose activity change, negative = inhibition, most hits filed as inhibitors; 390,000 compounds, 4.4% hits; O75164; further: on the % scale 0 is the no-effect control and ±100 the full control effect; nearly all actives have a fitted effect of over 50% in size
HP1b chromo inh: inhibitors of HP1-beta chromodomain binding to methylated histone tails | P83916 | AlphaScreen HP1-beta / biotin-H3K9me3 peptide binding | Potency, µM (doses to about 114 µM), without a hit: top-dose activity change, negative = inhibition, usual class: inhibitors | 390,000 compounds, 0.56% hits | AID 540317; further: nearly all actives have a fitted effect of over 70% in size
Target sequence (P83916 whole entry, looked up): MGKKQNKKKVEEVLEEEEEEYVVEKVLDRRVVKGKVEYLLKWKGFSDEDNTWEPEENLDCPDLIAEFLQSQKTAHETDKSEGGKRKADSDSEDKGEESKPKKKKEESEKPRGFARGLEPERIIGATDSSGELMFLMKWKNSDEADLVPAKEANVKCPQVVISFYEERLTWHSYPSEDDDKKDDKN
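Compound inhibition of the preformed complex between 50 nM HP1-beta and 50 nM biotinylated H3K9me3 peptide was read by AlphaScreen. Buffer was PBS pH 7.4 with 0.01% Tween-20. Incubations ran 30 min at room temperature, with 10 ug/mL donor/acceptor beads.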
VDR inh: vitamin D3 receptor (human) inhibition; VDR-SRC2-3 peptide fluorescence polarization, 2 h; 400,000 compounds, 0.93% hits; Potency, µM, for the others: max response, negative = inhibition, hits mostly inhibitors; P11473; further: on the % scale 0 is the no-effect control and ±100 the full control effect
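Fluorescence polarization assay measuring small-molecule disruption of VDR binding to the coregulator peptide SRC2-3. Compounds were pin-transferred (23 nl) into the reagent mix and incubated 2 h at room temperature before reading.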
PLK1 PBD block: inhibitors of human PLK1 polo-box domain binding | Potency, µM, inactives show max response, negative = inhibition, usual class: inhibitors | 360,000 compounds, 2.8% hits | Plk1 PBD binding of FITC phosphopeptide, fluorescence polarization | P53350; further: series mostly up to about 57 µM; on the % scale 0 is the no-effect control and ±100 the full control effect; nearly all actives have a fitted effect of over 65% in size
* hit, by the source's call; ? = inconclusive; / = no result shown; ! = a repeat was not active; [ ] = dose if it differs, or a comment. Most compounds without a hit are left out; they make up all but 11% or so of the library. The call rests on the fitted dose curve; in most records, active means well fitted curve in the direction sought with a large enough effect; inconclusive means small, poorly fitted or top-dose-only effect, or another doubt; inactive means no such curve, though single readings can be large; an effect the other way counts as inactive or inconclusive. Potency means the concentration at half of the fitted maximal effect.

SMILES | G9a inh | BAZ2B block | JMJD2A Tudor inh | HP1b chromo inh | VDR inh | PLK1 PBD block
COc1ccc(C(=O)NNC(=S)NC(=O)c2cccnc2)cc1 | 13µM* | 9% | -6% | 18% | -2% | -5%
CCc1ccc(-c2csc(NC(=O)Oc3ccccc3)n2)cc1 | 45µM* | -33% | -31% | -6% | 6% | ?
CN(C)c1ccc(C(c2ccc(N(C)C)cc2)c2ccc([N+](=O)[O-])cc2)cc1 | 5µM* | 6.3µM* | 10µM* | 8.9µM* | -7% | -3%
O=[N+]([O-])c1cccc(-c2ccc(C(=S)N3CCN(c4ccc(F)cc4)CC3)o2)c1 | ? | 35µM* | ? | ? | -4% | -15%
CC(=O)N1CCc2c(sc(NC(=O)Cc3ccc(C)cc3C)c2C#N)C1 | 12% | -18% | ? | 14% | ? | 27µM*
COc1ccc(C2c3[nH]c4ccccc4c3CCN2C(=O)Cc2nonc2C)c(F)c1 (stereo not given) | -13%[59 µM] | ? | ? | -3% | -21% | -6%
CCOC(=O)C1=C(CSc2nc(-c3ccncc3)ccc2C#N)OC(N)=C(C#N)C1c1cccnc1 (stereo not given) | 35µM* | 8% | -14% | 36% | -6% | -8%
CCn1c(N)c(C(=O)N2CCOCC2)sc1=S | 10µM* | -9% | -25% | ? | -12% | 15µM*
Cc1ccc(S(=O)(=O)N2[C@@H](c3ccc(Cl)cc3)C(C(=O)O)=CC[C@H]2c2cccs2)cc1 | 4%[2.33 µM] | 5% | -6% | 28% | -8% | -19%
CCNS(=O)(=O)c1ccc(NC(=O)c2ccccc2)cc1 | 6%[12.7 µM] | 0% | -15% | 59% | 1% | -8%
Cc1sc(NC(=O)c2cccs2)nc1-c1ccccc1 | -51% | -1% | -26% | 31% | 11% | -6%
C/C(=N\NC(=O)CSc1nc(C)cc(C)n1)c1ccc([N+](=O)[O-])cc1 | 3% | 1% | -1% | 26% | 31% | -15%
CCCCCCn1c(=O)n2n(c1=O)[C@@H]1CN(S(=O)(=O)c3ccc(C)cc3)C[C@]1(O)[C@@H](OC(=O)NC1CCCC1)C2 | / | / | / | / | / | -9%
O=C(N/N=C/c1ccc(OCc2ccccc2)cc1)c1cc[n+](Cc2ccccc2)cc1 | 71µM* | -12% | ? | -2% | -2% | 5%
Cc1ccc(C)c(-n2c(CCC(=O)O)ccc2-c2ccc(Cl)cc2)c1 | 13µM* | 40µM* | ? | -13% | ? | /
Cc1cc(C)c(-n2[nH]nnc2=S)c(C)c1 | 14µM* | ? | 32µM* | -17% | -22% | 30µM*
CCc1cc(-c2n[nH]c(=S)n2C(C)c2ccccc2)cs1 (stereo not given) | 10µM* | 6% | -35% | 20% | -2% | -12%
S=C1SCN(Cc2ccco2)CN1Cc1ccco1 | -32% | -37% | -24% | -6% | -7% | -6%
O=C(NC1CCCCC1)C1CCN(c2nccs2)CC1 | -23%[59 µM] | 6% | 79µM* | -20% | ? | ?
Cc1sc(NC(=O)CN2CCCC2)nc1-c1ccc2c(c1)CCN2C(=O)c1cccc(F)c1 | ? | ? | ? | -10% | 14% | -5%
COC(=O)CNC(c1ccccc1)c1cc(Br)ccc1NC(=O)CCN1CCOCC1 (stereo not given) | 3.2µM* | -28% | -29% | 5% | ? | ?
O=C(/C=C/c1ccc(O)c(O)c1)c1ccccc1O | 13µM* | 40µM* | 3.5µM* | 45µM* | 13% | 10%
COCCNC(=O)c1cc(S(=O)(=O)N2CCCCC2)ccc1N1CCOCC1 | -44% | ? | -4% | 24% | 13% | -7%
CCOC(=O)C(=O)Nc1nc(-c2ccc3c(c2)CCN3C(=O)C2CC2)c(C)s1 | 50µM* | ? | -19% | 14% | 2% | -25%
O=C(O)c1ccc(OCCCCCCOC2CCCCO2)cc1 (stereo not given) | 13% | -2% | ? | 12% | ? | 27µM*
SMILES | G9a inh | BAZ2B block | JMJD2A Tudor inh | HP1b chromo inh | VDR inh | PLK1 PBD block
COc1cn(-c2ccccc2)nc1C(=O)Nc1ccccc1 | 50µM* | -5% | -9% | 2% | -8% | -2%
COc1ccc(NC(=O)N2CCCC2C(=O)Nc2ccc(C)cc2C)cc1 (stereo not given) | 20% | -16% | 0% | 57% | 3% | 3%
Cc1cccc(CN2CCN(c3ccccn3)CC2)c1 | / | / | 3.2µM* | ? | -15% | 2%
COCCCNC(=O)c1cc2cc3cc(OC)ccc3nc2o1 | 31% | 3% | -17% | 10% | -22% | 21µM*
O=C(COc1ccc(/C=N/NS(=O)(=O)c2ccccc2)cc1)N1CCOCC1 | 40µM* | 1% | 1% | 11% | 5% | -11%
O=C(NCC(c1ccc2c(c1)OCO2)N1CCN(c2ccccc2)CC1)c1ccccc1 (stereo not given) | -33%[59 µM] | ? | ? | -5%[57 µM] | 1% | /
CCn1c(N)c(C(=O)NCCCOC)sc1=S | 28µM* | ? | -24% | 50µM* | ? | 21µM*
Cc1ccc(N=Nc2c(N)nn(-c3ccccc3)c2N)cc1 | -50%[59 µM] | 50µM* | 35µM* | ? | 6% | -2%
Cc1ccccc1CCNCc1c(C(=O)O)c(C)n(Cc2c(F)cccc2Cl)c1C | -5%[59 µM] | -16% | -21% | 13% | 3% | /
O=C1C=C(c2ccc(C(=O)O)cc2)C[C@@H](c2ccc3c(c2)OCO3)C1 | 2%[0.501 µM] | 50µM* | 79µM* | 1% | -16% | -21%
CCc1nn(CC(=O)NC(C)CCc2ccccc2)c(=O)c2cc3cc(F)ccc3n12 (stereo not given) | 50µM*! | ? | -12% | -1% | -12% | -9%
O=C(Nc1nc(-c2ccccn2)cs1)C1CC(=O)N(c2ccc3c(c2)OCCO3)C1 (stereo not given) | 11%[59 µM] | 40µM* | 35µM* | 14% | 4% | -12%
COc1cccc(CN2C(=O)c3ccccc3Sc3ccc(C(=O)N(C)Cc4ccccc4)cc32)c1 | -26%[59 µM] | / | -12% | 26% | -13% | /
Cc1oc2cc(Br)c(O)c(Br)c2c1-c1ccccc1 | ? | -6% | -2% | -10% | 3% | -10%
COc1ccc(NC(=O)Cn2c(=O)n(-c3ccc(C)cc3)c(=O)c3c2cnn3C)cc1 | 29%[59 µM] | 36% | -20% | 51% | -6% | /
CCOc1cccc2sc(N(CCCN(C)C)C(=O)c3ccc(S(=O)(=O)N4CCc5ccccc5C4)cc3)nc12 | / | -28% | -6% | 13% | -2% | -14%
Cc1ccc(-c2ccc(/C=C(\C#N)C(N)=S)n2C)cc1 | 10µM* | ? | ? | -30% | 7% | -7%
COC(=O)CCC/C=C1/SCC(NC(=O)c2ccccc2)C1=O (stereo not given) | 45µM* | ? | -35% | -18% | 89µM* | ?
Cc1cc(=O)oc2cc(OCC(=O)NCCCn3ccnc3)ccc12 | -7%[59 µM] | -19% | 9% | 25% | -4% | -10%
CCCN(CCC)CCCNC(=S)Nc1ccc2nc(N3CCN(C)CC3)cc(C)c2c1 | 40µM* | -25% | -27% | -3%[57 µM] | 13% | -7%
Cc1ccc(CN2CCC(CNc3ncnc4onc(-c5ccc(Cl)cc5)c34)CC2)cc1 | -5%[59 µM] | -4%[57.1 µM] | -30% | 25% | 12% | /
O=[N+]([O-])c1ccc(Cl)c(/C=N/N2CCN(Cc3ccc(Cl)cc3)CC2)c1 | 10µM* | 22µM* | 23% | 23% | 5% | 0%
CCCCOc1ccc(C(=O)NC(=S)Nc2ccc(CN3CCOCC3)cc2)cc1 | -5% | 5% | -14% | 15% | -20% | -3%
